The text below walks through data of article PMC4336329 (PLoS ONE, 2015).

Among all 310,000 compounds or so, about 14,000 (4.5%) showed an effect of 50% or more. Effects have a minus sign here. The list comes from a sample in which strong results are over-represented; it also holds similar structures and randomly drawn compounds.
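Also: peak tail current of the secondary pulse compared with the same well before compound.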

For this experiment, the target named is human ether-à-go-go-related gene (hERG) potassium channel (human, UniProt Q12809). Put plainly: primary screen, population patch clamp on CHO cells stably expressing hERG; higher = less effect of the substance.
Chain of human ether-à-go-go-related gene (hERG) potassium channel (Q12809 whole entry, looked up): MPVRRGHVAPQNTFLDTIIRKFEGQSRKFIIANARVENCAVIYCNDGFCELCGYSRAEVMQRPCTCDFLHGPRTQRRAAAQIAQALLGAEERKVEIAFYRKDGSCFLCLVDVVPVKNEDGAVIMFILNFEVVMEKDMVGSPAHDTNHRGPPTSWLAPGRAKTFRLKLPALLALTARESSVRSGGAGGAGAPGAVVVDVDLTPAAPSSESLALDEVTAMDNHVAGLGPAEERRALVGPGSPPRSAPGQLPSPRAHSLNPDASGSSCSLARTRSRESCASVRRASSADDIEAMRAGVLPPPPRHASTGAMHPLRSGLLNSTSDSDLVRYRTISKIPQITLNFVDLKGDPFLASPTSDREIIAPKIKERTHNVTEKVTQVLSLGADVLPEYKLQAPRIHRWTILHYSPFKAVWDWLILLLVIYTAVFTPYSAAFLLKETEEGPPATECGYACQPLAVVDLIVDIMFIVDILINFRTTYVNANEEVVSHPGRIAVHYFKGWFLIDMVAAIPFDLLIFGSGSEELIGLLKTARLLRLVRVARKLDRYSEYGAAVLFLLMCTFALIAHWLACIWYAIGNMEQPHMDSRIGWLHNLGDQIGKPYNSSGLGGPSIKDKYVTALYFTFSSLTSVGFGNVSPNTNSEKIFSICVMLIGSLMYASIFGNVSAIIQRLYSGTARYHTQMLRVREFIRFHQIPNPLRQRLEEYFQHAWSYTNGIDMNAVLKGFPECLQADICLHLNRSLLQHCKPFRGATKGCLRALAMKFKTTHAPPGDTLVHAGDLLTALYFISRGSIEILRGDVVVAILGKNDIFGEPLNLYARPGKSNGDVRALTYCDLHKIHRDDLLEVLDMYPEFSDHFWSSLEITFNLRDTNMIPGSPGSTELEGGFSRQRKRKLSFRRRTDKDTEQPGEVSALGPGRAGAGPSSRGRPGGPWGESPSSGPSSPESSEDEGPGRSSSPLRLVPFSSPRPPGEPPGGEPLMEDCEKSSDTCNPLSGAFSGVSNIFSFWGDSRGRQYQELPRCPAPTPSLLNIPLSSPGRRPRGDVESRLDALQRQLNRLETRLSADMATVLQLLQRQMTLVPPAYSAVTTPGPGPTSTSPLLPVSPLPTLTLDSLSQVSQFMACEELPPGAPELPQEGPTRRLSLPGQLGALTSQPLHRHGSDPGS
Consider `CN(CC(=O)Nc1ccc(Cl)c(Cl)c1)CC(=O)Nc1ccc2c(c1)OCO2`, for which the “hERG current change (%, negative = inhibition) at 10uM” value was -3.52%.

As for `O=C(NCC1(N2CCOCC2)CCCCC1)c1cccc(S(=O)(=O)Nc2ccc(F)cc2)c1`, the “hERG current change (%, negative = inhibition) at 10uM” value is reported as -44.1%.

In the case of `Cc1ccsc1C(=O)C1CCCN(Cc2cccc(-n3cccn3)c2)C1` (stereo not shown), the “hERG current change (%, negative = inhibition) at 10uM” value is -65.4%.

`CCn1c(N2CCN(S(=O)(=O)c3ccc(F)cc3)CC2)nc2ccccc21`: the “hERG current change (%, negative = inhibition) at 10uM” value was found to be -36.2%.

As to `[O-][n+]1c2ccccc2c2n1CCN1CCOC21c1ccc(Cl)cc1` (stereo not shown), the “hERG current change (%, negative = inhibition) at 10uM” value is reported as -42.3%.

Consider `Clc1ccc2c(N3CCNCC3)ccnc2c1`, for which the “hERG current change (%, negative = inhibition) at 10uM” value is -41.9%.

Turning to `O=[N+]([O-])c1ccc(-c2c(-c3ccccc3)ncc3cc(F)ccc23)cc1`, the “hERG current change (%, negative = inhibition) at 10uM” value is given as 1.58%.

Turning to `CC(=O)c1ccc(N2CCN(CC(=O)N(CC(C)C)c3c(N)n(CC(C)C)c(=O)[nH]c3=O)CC2)cc1`, the “hERG current change (%, negative = inhibition) at 10uM” value is given as 10.7%.

For the molecule `CCOC(=O)C1(CCc2ccccc2)CCN(C(=O)c2occc2C)CC1`, the “hERG current change (%, negative = inhibition) at 10uM” value was -63.3%.

For the molecule `COc1ccc(-c2cc(C3CCN(C(=O)OC(C)(C)C)CC3)[nH]n2)cc1`, the “hERG current change (%, negative = inhibition) at 10uM” value was -26.4%.

On to `COC(=O)c1[nH]c2ccc(C)cc2c1NC(=O)C(C)N1CCN(C2CCCCC2)CC1` (stereo not shown), for which the “hERG current change (%, negative = inhibition) at 10uM” value is reported as -77%.

Consider `COc1cccc(S(=O)(=O)Nc2ccc(C(=O)Nc3ccncc3)cc2)c1`, for which the “hERG current change (%, negative = inhibition) at 10uM” value was 2.7%.

Take `Cc1ccccc1-c1nc(SCc2cccnc2)c2c(=O)n(C)c(=O)n(C)c2n1`: the “hERG current change (%, negative = inhibition) at 10uM” value is listed as 10.5%.

Regarding `CC1CN(c2nc(Nc3ccccc3)nc(N)c2[N+](=O)[O-])CC(C)O1` (stereo not shown), the “hERG current change (%, negative = inhibition) at 10uM” value turned out to be -22.2%.

For the molecule `Cc1sc2nc(-c3ccc(Br)cc3)oc(=O)c2c1C`, the “hERG current change (%, negative = inhibition) at 10uM” value is 13.3%.

Regarding `O=C(C1=C[C@H](c2ccc3c(c2)OCO3)C[C@H](OCc2ccc(CO)cc2)O1)N1CCN(Cc2ccc3c(c2)OCO3)CC1`, the “hERG current change (%, negative = inhibition) at 10uM” value was -17.2%.

In the case of `O=C(CCC1N=C2c3ccccc3N=C(SCC(=O)NCC3CCCO3)N2C1=O)NCc1ccc(F)cc1` (stereo not shown), the “hERG current change (%, negative = inhibition) at 10uM” value is 2.89%.

`CN(C)c1ccc(/C=N/n2c(C3CCCCC3)n[nH]c2=S)cc1`: the “hERG current change (%, negative = inhibition) at 10uM” value was 20%.

On to `COc1ccc([N+](=O)[O-])cc1NC(=O)COC(=O)/C=C/c1ccco1`, for which the “hERG current change (%, negative = inhibition) at 10uM” value was 1.54%.

On to `COc1ccc(C(CNC(=O)C(C)(C)Oc2ccc(Cl)cc2)N2CCCC2)cc1` (stereo not shown), for which the “hERG current change (%, negative = inhibition) at 10uM” value is reported as -50.1%.

Turning to `CCN(CC)CCN1C(=O)c2ccccc2NC1c1ccccc1F` (stereo not shown), the “hERG current change (%, negative = inhibition) at 10uM” value was determined as -46.3%.

With `CCCCn1c(NC(=O)c2ccc(F)cc2)c(C#N)c2nc3ccccc3nc21`, the “hERG current change (%, negative = inhibition) at 10uM” value is reported as 6.88%.

Consider `CC1(C)N(OCc2ccccc2)C(=O)C(=O)N(OCc2ccccc2)C1(C)C`, for which the “hERG current change (%, negative = inhibition) at 10uM” value was -6.11%.

On to `COc1ccc(NC(=O)CN2CCN(Cc3ccc4c(c3)OCO4)CC2)cc1OC.O=C(O)C(=O)O`, for which the “hERG current change (%, negative = inhibition) at 10uM” value is recorded as -17.4%.

For `O=C(c1cc(COc2c(F)cccc2F)on1)N1CCC(c2ccccc2F)C1` (stereo not shown), the “hERG current change (%, negative = inhibition) at 10uM” value is 20.4%.

Regarding `O=S(=O)(/N=C(/c1ccccc1)N1CCOCC1)c1ccc(F)cc1`, the “hERG current change (%, negative = inhibition) at 10uM” value is given as 23.7%.

Regarding `O=C(CN1CCC2(CC1)OCCO2)c1ccc2cc[nH]c2c1`, the “hERG current change (%, negative = inhibition) at 10uM” value was -15.2%.

Turning to `COc1ccc(C(=O)CSc2nnc(CN3CCCCC3)n2-c2ccc(F)cc2)cc1OC`, the “hERG current change (%, negative = inhibition) at 10uM” value is given as 6.33%.

Regarding `CC1CC2c3cccc(C(=O)O)c3C(=O)N2c2ccc(Cl)cc21` (stereo not shown), the “hERG current change (%, negative = inhibition) at 10uM” value was 5.97%.

For `Br.CCCCCCCCCCn1c2c(c(=N)c3c1CCC3)CCC2`, the “hERG current change (%, negative = inhibition) at 10uM” value is given as -78.9%.

Turning to `COc1ccc(NC(=O)N2CCN(c3ccc([N+](=O)[O-])cc3)CC2)cc1OC`, the “hERG current change (%, negative = inhibition) at 10uM” value is recorded as -73.2%.

As for `O=S(=O)(c1ccccc1F)N1CCN(c2nc(-c3cccnc3)nc3ccccc23)CC1`, the “hERG current change (%, negative = inhibition) at 10uM” value is on record as -41.9%.

For the molecule `O=C(CN(C(=O)Cn1nnc(-c2cccs2)n1)c1ccc2c(c1)OCCO2)NC1CCCCC1`, the “hERG current change (%, negative = inhibition) at 10uM” value is on record as -13.2%.

For `O=C(c1cccc(Cl)c1)C1CCCN(Cc2ccc(N3CCNC3=O)cc2)C1` (stereo not shown), the “hERG current change (%, negative = inhibition) at 10uM” value is -43.7%.

As to `CC1CCCN(C(=O)CCS(=O)(=O)c2ccc3c(c2)n(C)c(=O)c(=O)n3C)C1` (stereo not shown), the “hERG current change (%, negative = inhibition) at 10uM” value is given as 1.25%.

On to `COc1ccc(Br)cc1C(=O)Nc1cc(C)cc(C)c1`, for which the “hERG current change (%, negative = inhibition) at 10uM” value is recorded as 5.21%.

Regarding `CCOCCCn1c(=NC(C)=O)c(C#N)cc2c(=O)n3ccccc3nc21`, the “hERG current change (%, negative = inhibition) at 10uM” value is -15.4%.

With `CC1CCCN1CC#CC(O)(c1ccccc1)c1ccccc1.Cl` (stereo not shown), the “hERG current change (%, negative = inhibition) at 10uM” value is on record as -60.7%.

Take `O=C(N/N=C/c1ccc[nH]1)c1ccncc1`: the “hERG current change (%, negative = inhibition) at 10uM” value is reported as 20.2%.

With `Cn1c(=O)n(CCOc2ccc([N+](=O)[O-])cc2)c2ccccc21`, the “hERG current change (%, negative = inhibition) at 10uM” value is listed as -65.3%.

As for `O=C(Nc1ccnn1C1CCN(C2CCC2)CC1)c1ccccc1`, the “hERG current change (%, negative = inhibition) at 10uM” value is -0.539%.

For `CCOC(=O)C1CCN(C2CCN(C(=O)c3oc4c(F)cccc4c3C)CC2)CC1`, the “hERG current change (%, negative = inhibition) at 10uM” value is listed as -71.1%.

On to `CC1(C)C2CCC1(CS(=O)(=O)N1CCOCC1)C(=O)C2` (stereo not shown), for which the “hERG current change (%, negative = inhibition) at 10uM” value came to -1.75%.
